Results on two molecules are retold here after the supplement of paper PMC8728848.

Holding throughout (test): glycan array binding signal (z-score within array); higher = stronger binding
Holding throughout (details): glycan notation: IUPAC condensed, linker removed

Experiment [1] addresses GalNAc(b1-3)Gal(a1-4)Gal(b1-4)GlcNAc. The procedure, abridged: (§1)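 The Consortium for Functional Glycomics database supplied 3228 glycan arrays, of which those lacking an available protein sequence were dropped. The binding signal, a within-array Z-score, was averaged across arrays of the same protein sequence and across linkers. Negative scores can be read as non-binding.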

Experiment [2] deals with GalNAc(b1-4)GlcNAc. In outline: as §1
The target of experiment [3] is GlcA(b1-3)GlcNAc. The procedure, abridged:
as §1

Experiment [4] addresses GlcNAc(b1-3)Gal(b1-4)GlcNAc(b1-2)Man(a1-3)[GlcNAc(b1-3)Gal(b1-4)GlcNAc(b1-2)Man(a1-6)]Man(b1-4)GlcNAc(b1-4)GlcNAc. The procedure, abridged:
as §1

The target in experiment [5] is GlcNAc(b1-3)Gal(b1-4)GlcNAc(b1-3)Gal(b1-4)GlcNAc(b1-3)Gal(b1-4)GlcNAc(b1-2)Man(a1-3)[GlcNAc(b1-3)Gal(b1-4)GlcNAc(b1-3)Gal(b1-4)GlcNAc(b1-3)Gal(b1-4)GlcNAc(b1-2)Man(a1-6)]Man(b1-4)GlcNAc(b1-4)[Fuc(a1-6)]GlcNAc. In outline:
as §1

Experiment [6] deals with GlcNAc(b1-3)Gal(b1-4)GlcNAc(b1-3)Gal(b1-4)GlcNAc(b1-3)Gal(b1-4)GlcNAc(b1-3)Gal(b1-4)GlcNAc(b1-2)Man(a1-3)[GlcNAc(b1-3)Gal(b1-4)GlcNAc(b1-3)Gal(b1-4)GlcNAc(b1-3)Gal(b1-4)GlcNAc(b1-3)Gal(b1-4)GlcNAc(b1-2)Man(a1-6)]Man(b1-4)GlcNAc(b1-4)GlcNAc. In outline:
as §1

Experiment [7] deals with GlcNAc(b1-3)Gal(b1-4)GlcNAc(b1-3)Gal(b1-4)GlcNAc(b1-3)Gal(b1-4)GlcNAc(b1-3)Gal(b1-4)GlcNAc(b1-2)Man(a1-3)[GlcNAc(b1-3)Gal(b1-4)GlcNAc(b1-3)Gal(b1-4)GlcNAc(b1-3)Gal(b1-4)GlcNAc(b1-3)Gal(b1-4)GlcNAc(b1-2)Man(a1-6)]Man(b1-4)GlcNAc(b1-4)[Fuc(a1-6)]GlcNAc. The procedure, abridged: as §1
The target of experiment [8] is GlcNAc(b1-3)Gal(b1-4)GlcNAc(b1-3)Gal(b1-4)GlcNAc(b1-3)Gal(b1-4)GlcNAc(b1-3)Gal(b1-4)GlcNAc(b1-2)[GlcNAc(b1-3)Gal(b1-4)GlcNAc(b1-3)Gal(b1-4)GlcNAc(b1-3)Gal(b1-4)GlcNAc(b1-3)Gal(b1-4)GlcNAc(b1-6)]Man(a1-6)[GlcNAc(b1-3)Gal(b1-4)GlcNAc(b1-3)Gal(b1-4)GlcNAc(b1-3)Gal(b1-4)GlcNAc(b1-3)Gal(b1-4)GlcNAc(b1-2)Man(a1-3)]Man(b1-4)GlcNAc(b1-4)[Fuc(a1-6)]GlcNAc. The procedure, abridged: as §1

Experiment [9] has as its target GlcNAc(b1-3)Man. The procedure, abridged:
as §1

For experiment [10], the target named is MurNAc(b1-4)GlcNAc. The procedure, abridged:
as §1

In experiment [11] the target is Neu5Ac(a2-3)Gal(b1-3)GalNAc(b1-4)[Neu5Ac(a2-8)Neu5Ac(a2-3)]Gal(b1-4)Glc. In outline:
as §1

In experiment [12] the target is Neu5Ac(a2-3)Gal(b1-4)GlcNAc(b1-2)Man(a1-3)[Neu5Ac(a2-3)Gal(b1-4)GlcNAc(b1-2)Man(a1-6)]Man(b1-4)GlcNAc(b1-4)GlcNAc. The procedure, abridged: as §1
Experiment [13] has as its target Neu5Ac(a2-3)Gal(b1-4)GlcNAc(b1-3)Gal(b1-4)GlcNAc(b1-2)Man(a1-3)[Neu5Ac(a2-3)Gal(b1-4)GlcNAc(b1-3)Gal(b1-4)GlcNAc(b1-2)Man(a1-6)]Man(b1-4)GlcNAc(b1-4)GlcNAc. The procedure, abridged:
as §1

Experiment [14] addresses Neu5Ac(a2-3)Gal(b1-4)GlcNAc(b1-3)Gal(b1-4)GlcNAc(b1-3)Gal(b1-4)GlcNAc(b1-2)Man(a1-3)[Neu5Ac(a2-3)Gal(b1-4)GlcNAc(b1-3)Gal(b1-4)GlcNAc(b1-3)Gal(b1-4)GlcNAc(b1-2)Man(a1-6)]GalNAc. The procedure, abridged:
as §1

Experiment [15] concerns the target Neu5Ac(a2-3)Gal(b1-4)GlcNAc(b1-3)Gal(b1-4)GlcNAc(b1-6)[Gal(b1-3)]GalNAc. The procedure, abridged:
as §1

The target in experiment [16] is Neu5Ac(a2-3)Gal(b1-4)[Fuc(a1-3)]GlcNAc(b1-6)[Gal(b1-3)]GalNAc. The procedure, abridged:
as §1

Experiment [17] deals with Neu5Ac(a2-6)Gal(b1-4)GlcNAc(b1-2)Man(a1-3)[GlcNAc(b1-2)Man(a1-6)]Man(b1-4)GlcNAc(b1-4)GlcNAc. In outline: as §1
For experiment [18], the target named is Neu5Ac(a2-6)Gal(b1-4)GlcNAc(b1-2)Man(a1-3)[Neu5Ac(a2-3)Gal(b1-4)GlcNAc(b1-2)Man(a1-6)]Man(b1-4)GlcNAc(b1-4)GlcNAc. In outline: as §1
In experiment [19] the target is Neu5Ac(a2-6)Gal(b1-4)GlcNAc(b1-2)[Neu5Ac(a2-6)Gal(b1-4)GlcNAc(b1-4)]Man(a1-3)[GlcNAc(b1-4)][Neu5Ac(a2-6)Gal(b1-4)GlcNAc(b1-2)[Neu5Ac(a2-6)Gal(b1-4)GlcNAc(b1-6)]Man(a1-6)]Man(b1-4)GlcNAc(b1-4)GlcNAc. The procedure, abridged: as §1
The target of experiment [20] is Neu5Ac(a2-6)Gal(b1-4)GlcNAc(b1-3)Gal(b1-4)GlcNAc(b1-3)Gal(b1-4)GlcNAc(b1-2)Man(a1-3)[Neu5Ac(a2-6)Gal(b1-4)GlcNAc(b1-3)Gal(b1-4)GlcNAc(b1-3)Gal(b1-4)GlcNAc(b1-2)Man(a1-6)]GalNAc. The procedure, abridged: as §1
Experiment [21] concerns the target Neu5Ac(a2-6)Gal(b1-4)GlcNAc6S. In outline: as §1
For experiment [22], the target named is Neu5Ac(a2-6)GalNAc(b1-4)GlcNAc6S. In outline:
as §1

Experiment [23] has as its target Neu5Gc(a2-8)Neu5Ac(a2-3)Gal(b1-4)GlcNAc. In outline: as §1
For experiment [24], the target named is Fuc(a1-2)Gal(b1-3)GlcNAc(b1-3)Gal(b1-4)Glc. The procedure, abridged: as §1
Experiment [25] deals with Fuc(a1-4)GlcNAc. The procedure, abridged:
as §1

Experiment [26] addresses Gal(b1-4)GalNAc(b1-3)[Fuc(a1-2)]Gal(b1-4)GlcNAc. In outline:
as §1

Experiment [27] addresses Gal(b1-4)Glc. The procedure, abridged: as §1
Experiment [28] concerns the target Gal(b1-4)Glc6S. The procedure, abridged:
as §1

Experiment [29] concerns the target Gal(b1-4)GlcNAc(b1-3)Gal(b1-4)[Fuc(a1-3)]GlcNAc(b1-3)Gal(b1-4)[Fuc(a1-3)]GlcNAc. In outline: as §1
Experiment [30] addresses Gal(b1-4)GlcNAc(b1-6)GalNAc. The procedure, abridged: as §1
Experiment [31] addresses Gal4S(b1-4)GlcNAc. In outline: as §1
Experiment [32] concerns the target GlcNAc(b1-3)Gal. In outline: as §1
The target of experiment [33] is Kdn(a2-3)Gal(b1-4)GlcNAc. In outline: as §1
For experiment [34], the target named is Man(a1-2)Man(a1-2)Man(a1-3)Man. In outline:
as §1

For experiment [35], the target named is Man(a1-2)Man(a1-3)[Man(a1-2)Man(a1-6)]Man(a1-6)[Man(a1-2)Man(a1-2)Man(a1-3)]Man(b1-4)GlcNAc(b1-4)GlcNAc. In outline: as §1
The target in experiment [36] is Man(a1-6)Man. In outline:
as §1

Experiment [37] addresses Neu5Ac(a2-3)Gal. The procedure, abridged:
as §1

Experiment [38] deals with Neu5Ac(a2-3)Gal(b1-3)GalNAc(b1-4)[Neu5Ac(a2-3)]Gal(b1-4)Glc. In outline:
as §1

Experiment [39] concerns the target Neu5Ac(a2-3)Gal(b1-4)[Fuc(a1-3)]GlcNAc(b1-3)Gal(b1-4)[Fuc(a1-3)]GlcNAc(b1-3)Gal(b1-4)[Fuc(a1-3)]GlcNAc. The procedure, abridged:
as §1

The target of experiment [40] is Neu5Ac(a2-3)[Neu5Ac(a2-6)]GalNAc. The procedure, abridged:
as §1

For experiment [41], the target named is Neu5Ac(a2-6)Gal(b1-4)Glc. The procedure, abridged:
as §1

Experiment [42] addresses Neu5Ac(a2-6)Gal(b1-4)GlcNAc(b1-2)Man(a1-3)[Gal(b1-4)GlcNAc(b1-2)Man(a1-6)]Man(b1-4)GlcNAc(b1-4)GlcNAc. The procedure, abridged:
as §1

In experiment [43] the target is Neu5Gc(a2-6)GalNAc. In outline: as §1
Experiment [44] has as its target Neu5Gc(b2-6)Gal(b1-4)GlcNAc. The procedure, abridged:
as §1

This is one part of a sample in which the strongest signals are shown more often than they occur.

B1: GST-Gap1 (Streptococcus parasanguinis), A1C3L5 (protein)
chain: MFYFVPSWYNGQRQWYYDTPWWFRVKNRMTFDDSVNQVKMFLQGQEEIGLMILNYQPQLRYFLHKQNIFGIYYWSFFDDIQNITRSYTKIIHLKDLNWPEGCEFLYSPFAVVVRLKGEIFAIVNYAEDGNLHSVSFQKNGKVTKDYIFDDRGFLSSILYYDIDERPLYQDYLNINGVWQVREFLKKENDPTPILMINDFSDQTFSKKYYNGWEELIKERLAIFQNNHVENEDVFVLASDTQHNQLVSSIFKEHRKIYSFFGNRFNLENLGQDRISINDATFLVVDTEKNEELLRKTCENLVFKSIPIVRLSPFDSRLRLGHSQTVKEQIIYFHIDNIELDELYSVIAIILELMTLHLDIELRIVTFRQDFQLDLLKTWIIDFIKTNHFEDLLFKQISEGENEIEDEGEIELSRIAMECFTNENQIIKCLDTARLVIDLGIEPDLYTQIASISAGIPQINRVSSDYVIHQKNGLVISDISKLSSAIEFYFDGLFNWNEALIYAVRKMSDYTSGKILKQWKGMLKKK
Take B1: the “glycan array binding signal (z-score)” value in experiment [1] was 0.159; in [2], -0.452; in [3] it was 5.69; in [4], 0.668; in experiment [5], 2.14; in experiment [6], 0.361. For the same molecule, the “glycan array binding signal (z-score)” value in experiment [7] is -0.16; in experiment [8], 0.811; in experiment [9], -0.28; in experiment [10], -0.969; in experiment [11], 0.39; in experiment [12] it was -1.31. For the same molecule, the “glycan array binding signal (z-score)” value is 2.28 in experiment [13]; 2.15 in [14]; -0.747 in experiment [15]; 1.35 in experiment [16]; -0.335 in experiment [17]; 0.84 in experiment [18]. The “glycan array binding signal (z-score)” value in [19] is -0.54; in experiment [20] it was 2.53; in experiment [21], 0.323; in [22], -0.037; in experiment [23], -0.655.

B2: RfpC (Mycobacterium tuberculosum), O07747 (protein)
chain: MHHHHHHSSGRENLYFQGHMASKSAMAAGLVTASMSLSTAVAHAGPSPNWDAVAQCESGGNWAANTGNGKYGGLQFKPATWAAFGGVGNPAAASREQQIAVANRVLAEQGLDAWPTCGAASGLPIALWSKPAQGIKGS
Turning to B2, the “glycan array binding signal (z-score)” value was 0.546 in experiment [24]; -1.09 in experiment [25]; 3.48 in experiment [26]; -0.11 in [27]; 4.01 in [28]; -0.25 in experiment [29]. For the same molecule, the “glycan array binding signal (z-score)” value in [30] is -0.822; in experiment [31], 0.815; in [1], 3.74; in experiment [32], -0.187; in [33] it was -0.421; in experiment [34] it was 2.92. The “glycan array binding signal (z-score)” value was -0.745 in experiment [35]; -0.622 in [36]; 0.641 in [37]; -0.923 in [38]; -0.798 in [39]; 0.475 in experiment [40]. The “glycan array binding signal (z-score)” value in experiment [41] is 0.057; in [42] it was -0.731; in experiment [43] it was 1.8; in experiment [44], 3.14.
